System: LEGO organoid PTN (PTEN-/-; TP53-/-; NF1-/-)
Test: bioluminescence (viable cell) signal fold change after vs before treatment, normalised to DMSO (ratio); higher = more tumour cell growth / less inhibition
Conditions: 10 µM; treatment time 6 days
Protocol: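 Luc2-labelled iPSC-derived glioblastoma-like organoids (LEGOs, genotypes PT = PTEN-/-;TP53-/-, PTCC = plus CDKN2A/B-/-, PTN = plus NF1-/-) were treated with 10 uM drug for 6 days (applied every other day) at 37 C. Bioluminescence imaging was done before treatment and 2 days after the last dose. BLI signals were normalised to the DMSO control on the same day and then to the pre-treatment signal (N=3).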

Compound	bioluminescence
CCC1(c2ccc(N)cc2)CCC(=O)NC1=O (configuration not stated) [Aminoglutethimide]	1.07
CC[C@@H](C(N)=O)N1CCCC1=O [Levetiracetam]	0.81
COc1ccc(C(CN(C)C)C2(O)CCCCC2)cc1.Cl (configuration not stated) [Venlafaxine hydrochloride]	1.33
O=C(O)CCCc1ccc(N(CCCl)CCCl)cc1 [Chloroambucil]	1.36
Cl.Cn1c(CCCC(=O)O)nc2cc(N(CCCl)CCCl)ccc21 [Bendamustine hydrochloride]	1.14
COc1cc2c(cc1OC)[C@@H]1CC(=O)[C@@H](CC(C)C)CN1CC2.COc1cc2c(cc1OC)[C@H]1CC(=O)[C@H](CC(C)C)CN1CC2 [Tetrabenazine]	0.557
CCN(C)C(=O)Oc1cccc([C@H](C)N(C)C)c1.O=C(O)[C@H](O)[C@@H](O)C(=O)O [Rivastigmine tartrate]	1.33
CN[C@@H]1C[C@H]2O[C@@](C)([C@@H]1OC)n1c3ccccc3c3c4c(c5c6ccccc6n2c5c31)C(=O)NC4 [Staurosporine]	0
NCC1(CC(=O)O)CCCCC1 [Gabapentin]	0.585
Cc1cccc([C@H](C)c2cnc[nH]2)c1C.Cl [Dexmedetomidine HCl]	0.581
CN(C)C(=O)Oc1ccc[n+](C)c1.[Br-] [Mestinon]	0.642
CC(C)c1cccc(C(C)C)c1O [Propofol]	1.2
CC(C)C[C@H]1C(=O)N2CCC[C@H]2[C@]2(O)O[C@](NC(=O)[C@@H]3C[C@@H]4c5cccc6[nH]cc(c56)C[C@H]4N(C)C3)(C(C)C)C(=O)N12.CC(C)[C@@]1(NC(=O)[C@@H]2C[C@@H]3c4cccc5[nH]cc(c45)C[C@H]3N(C)C2)O[C@@]2(O)[C@@H]3CCCN3C(=O)[C@H](Cc3ccccc3)N2C1=O.CC(C)[C@H]1C(=O)N2CCC[C@H]2[C@]2(O)O[C@](NC(=O)[C@@H]3C[C@@H]4c5cccc6[nH]cc(c56)C[C@H]4N(C)C3)(C(C)C)C(=O)N12.CCC(C)[C@H]1C(=O)N2CCC[C@H]2[C@]2(O)O[C@](NC(=O)[C@@H]3C[C@@H]4c5cccc6[nH]cc(c56)C[C@H]4N(C)C3)(C(C)C)C(=O)N12.CS(=O)(=O)O [Dihydroergotoxine mesylate]	1.88
CCN(C)C(=O)Oc1cccc([C@H](C)N(C)C)c1 [Rivastigmine]	1.18
Cc1n[nH]cc1-c1cc2[nH]c([C@@H]3CC4CCN3CC4)nc(=O)c2s1 [Simurosertib]	1.05
CCOC(=O)c1cncn1[C@H](C)c1ccccc1 [Etomidate]	2.17
NCC(CC(=O)O)c1ccc(Cl)cc1 (configuration not stated) [Baclofen]	1.95

From the supplement of paper PMC10811239
